Results on 40 compounds are retold here after PubChem BioAssay (NCI).

“And” between values parts separate entries of the source, which are not always exact repeats. Equal values may be shown once. About 83,000 compounds went through this panel and 20% of them were active in at least one assay; those are over-represented in the sample as a whole.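 96-well plates, one dose, 48 hours. Percent growth reported; active if below 10.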 Unmarked numbers belong to inactive results. The source made the active and inactive calls.

In this test the test system is MDA-MB-468 breast. Briefly: NCI-60 one-dose screen, 48 h (100 = growth as untreated, 0 = no growth, -100 = all killed). Conditions: 10 µM unless noted.
Turning to `CC1(C)CC[C@]2(c3nnc(-c4ccncc4)o3)CC[C@]3(C)C(=CC[C@@H]4[C@@]5(C)CCC(=O)C(C)(C)[C@@H]5CC[C@]43C)[C@@H]2C1`, the growth is 80%.

For `C#Cc1cc2c(N)c(C(=O)c3cc(OC)c(OC)c(OC)c3)[nH]c2cc1OC`, the growth is 9.88% (active).

In the case of `CCCNS(=O)(=O)c1ccc(Cl)cc1`, the growth is 102%.

Take `COc1cc(NC(=O)C2=C(C)NC(C)=C(C(=O)Nc3cc(OC)c(Cl)cc3OC)C2c2cccc([N+](=O)[O-])c2)c(OC)cc1Cl`: the growth is -11.7% (active).

With `COc1ccc(N(C)c2nc(Cl)nc3cnn(C)c23)cc1`, the growth is 26.9%.

Take `COc1ccc(CCN2CCCN3C2=Nc2ccccc2S3(=O)=O)cc1`: the growth was 5.24% (active).

As for `CCCCCCNC(=O)Oc1ccc(/C(=C(/C)Cc2ccc(OC)cc2)c2ccc(OCCN(C)C)cc2)cc1`, the growth is 62.9%.

Turning to `Cn1nc(-c2ccc(Cl)cc2)nc2c(=O)n(C)c(=O)nc1-2`, the growth is -73.2% (active).

Consider `Cc1ccc(C(C)C)cc1C(=O)C[n+]1ccccc1`, for which the growth was 107%.

On to `COc1cc(OC)c(/C=C/C(=O)c2ccc(Nc3ncnc4ccccc34)cc2)c(OC)c1`, for which the growth is -34.8% (active).

Take `CCOC(=O)C(NC(=O)C(Cl)Cl)C(O)c1ccccc1` (stereo not given): the growth is 102%.

For `O=C1C(Cl)=C(Cl)C(=O)c2c1nc1n2CCCC1`, the growth was 96.7%.

On to `O=C(Nc1cccc(C(F)(F)F)c1)N1CCN(c2cc(-c3cn(-c4ccccc4)nc3-c3cccc(O)c3)ccn2)CC1`, for which the growth was 32.5%.

As for `CC(C)(C)c1ccc(C2CC(=O)C3=C(C2)Nc2ccccc2N(C(=O)c2ccccc2Cl)C3c2ccc(F)cc2)cc1` (stereo not given), the growth is -20.1% (active).

`COc1ccc(C2CC(c3ccc(Nc4ccnc5cc(Cl)ccc45)cc3)=NN2c2ccccc2)cc1` (stereo not given): the growth was 101%.

As to `COc1ccc(/C=C/C(=O)c2ccc(NC(=O)CSc3nnc(-c4ccc(OC)cc4)n3-c3ccccc3)cc2)cc1`, the growth was 106%.

As to `CN(C)CCOc1nc2c3cccnc3cc(-c3cccc(Cl)c3)c2c2ncccc12`, the growth is 2.18% (active).

Consider `C#C[C@]1(O)CC[C@H]2[C@@H]3CC=C4c5sc(Nc6cc(F)ccc6F)nc5CC[C@]4(C)[C@H]3CC[C@@]21C`, for which the growth is -45.6% (active).

Turning to `COc1ccc2c3c(ccc2c1)C(=O)/C(=C\O)CC3`, the growth was 111%.

In the case of `Cc1cc(NS(=O)(=O)c2ccc(NC(=O)CSc3nc4ccccc4c(=O)n3-c3ccccc3)cc2)no1`, the growth is 91%.

As for `CC[C@H](C)C(=O)O[C@H]1CCC=C2C=C[C@H](C)[C@H](CC[C@@H]3CC=CC(=O)O3)[C@H]21`, the growth is 85%.

Turning to `C=CCCC(=O)N1C=CC(=O)[C@H](O)[C@@H]1/C=C/c1ccccc1`, the growth was 4.99% [100 µM] (active).

Regarding `O=C1C[C@H](c2ccccc2)[C@H](c2ccccc2)C1`, the growth was 99.2%.

Turning to `Cn1cc(-c2nn3cc(-c4ccncc4)nc3s2)c2cc(Cl)ccc21`, the growth was 64.8%.

Turning to `O=[N+]([O-])c1ccc(NC(c2ccccc2)c2ccc3cccnc3c2O)cc1` (stereo not given), the growth was -28.9% (active).

As for `CNC(=O)c1cc(Cn2nc(C)c(NC(=O)Nc3ccc(Cl)c(C(F)(F)F)c3)c2C)ccn1`, the growth was 97.5%.

Turning to `C#CCOc1cccc(-c2ncnc3cc(NC(=O)C=C)ccc23)c1`, the growth is -8.85% (active).

Consider `c1ccc(Oc2c3ccccc3nc3ccccc23)cc1`, for which the growth is -4.55% (active).

Consider `CC(=O)CSC(C)=O`, for which the growth was 99.1%.

`COc1ccc(CNCCN2C(=O)c3ccc4c5c(ccc(c35)C2=O)C(=O)N(CCNCc2ccc(OC)c(OC)c2OC)C4=O)c(OC)c1OC`: the growth is -87.2% (active).

Consider `Cc1nn(-c2ccccc2)c2nc3c(c(-c4ccc(Cl)cc4)c12)CNC1(CCSCC1)N3`, for which the growth is 93.1%.

For `O=C(COc1ccccc1)N1N=C(c2ccc(Cl)cc2)CC1c1c[nH]c2ccccc12` (stereo not given), the growth is 85.7%.

Take `NC(N)=N/N=C(\c1ccccc1)C(O)c1ccccc1` (stereo not given): the growth is 99.8%.

For the compound `CCOC(=O)N1CCN(CCCCOc2ccc(C(C)(C)CC)cc2)CC1`, the growth is 92.9%.

Regarding `CNC1=C(Br)C(=O)c2c(C(=O)OC)c(C)nc(C)c2C1=O`, the growth is 27.4%.

On to `Cc1nc(-c2ccc(Cl)cc2)ccc1NC(=O)Nc1cccc(C(F)(F)F)c1`, for which the growth is 98.5%.

On to `N#C/C(=C\c1ccc2ccccc2c1)C(=O)Nc1sc2c(c1C#N)CCC2`, for which the growth is 96.8%.

Turning to `CCC(O)c1ccccc1` (stereo not given), the growth is 108% and 97.6%.

Turning to `Clc1ccc2c(c1)NC1(CCSc3ccccc31)n1nccc1-2` (stereo not given), the growth was 106%.

For the compound `COc1ccc([N+](=O)[O-])c(C(=O)O)c1`, the growth is 96.4%.
